Data published in PubChem BioAssay (NCATS).
Where “and” joins values, the source holds several entries; their conditions need not be identical. Identical values can stand only once. Inconclusive results are not listed. A structure can be active in one record and inactive in another. Calls of active or inactive are those of the source. The call rests on the fitted dose curve; in most records, active means well fitted curve in the direction sought with a large enough effect; inconclusive means small, poorly fitted or top-dose-only effect, or another doubt; inactive means no such curve, though single readings can be large; an effect the other way counts as inactive or inconclusive.

Key:
[1] = target: ATP-dependent 6-phosphofructokinase (Trypanosoma brucei brucei) (UniProt O15648); test: qHTS Assay to Find Inhibitors of T. brucei phosphofructokinase: hit validation (AID 492961);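 further: luminescence reports ADP formed as PFK phosphorylates fructose-6-phosphate with ATP; on the % scale 0 is the no-effect control and ±100 the full control effect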
In short: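 Percent activity derived from corrected luminescence, normalized between 0x and 1x enzyme controls, then fitted to concentration-response curves. Conditions: 1.25 nM PFK, 0.1 mM ATP, 0.5 mM F6P, 45 min RT.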

[2] = qHTS profiling for inhibitors of Plasmodium falciparum proliferation (AID 504749); further: potency means the concentration at half of the fitted maximal effect;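 on activity, negative = inhibition: 0% = DMSO vehicle and full inhibition = artemisinin control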; on all read-outs here: nearly all actives have a fitted effect of over 60% in size; details: P. falciparum in erythrocytes, SYBR Green DNA, 72 h; for activity, negative = inhibition: at 28.7 µM (top of the series)
In short: (§1)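 Parasite proliferation within erythrocytes, 72 h exposure. Endpoint: SYBR Green I fluorescence after overnight lysis at room temperature. Controls: 0.29 uM artemisinin, DMSO.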

AS120 = test: as above; details: P. falciparum in erythrocytes, SYBR Green DNA, 72 h; series mostly up to 28.7 µM
In short: as §1

ATS189 = test: as above; details: P. falciparum in erythrocytes, SYBR Green DNA, 72 h; series mostly up to 28.7 µM
In short: as §1

CP191 = test: as above; details: P. falciparum in erythrocytes, SYBR Green DNA, 72 h; series mostly up to 28.7 µM
In short: as §1

CP192 = test: as above; details: P. falciparum in erythrocytes, SYBR Green DNA, 72 h; series mostly up to 28.7 µM
In short: as §1

CP211 = test: as above; details: P. falciparum in erythrocytes, SYBR Green DNA, 72 h; series mostly up to 28.7 µM
In short: as §1

CP238 = test: as above; details: P. falciparum in erythrocytes, SYBR Green DNA, 72 h; series mostly up to 28.7 µM
In short: as §1

CP252 = test: as above; details: P. falciparum in erythrocytes, SYBR Green DNA, 72 h; series mostly up to 28.7 µM
In short: as §1

CP262 = test: as above; details: P. falciparum in erythrocytes, SYBR Green DNA, 72 h; series mostly up to 28.7 µM
In short: as §1

CP265 = test: as above; details: P. falciparum in erythrocytes, SYBR Green DNA, 72 h; series mostly up to 28.7 µM
In short: as §1

CP286 = test: as above; details: P. falciparum in erythrocytes, SYBR Green DNA, 72 h; series mostly up to 28.7 µM
In short: as §1

Dd2 = test: as above; details: P. falciparum in erythrocytes, SYBR Green DNA, 72 h; series mostly up to 28.7 µM
In short: as §1

FAB9 = test: as above; details: P. falciparum in erythrocytes, SYBR Green DNA, 72 h; series mostly up to 28.7 µM
In short: as §1

HB3 = test: as above; details: P. falciparum in erythrocytes, SYBR Green DNA, 72 h; series mostly up to 28.7 µM
In short: as §1

AA1029 = test: as above; details: P. falciparum in erythrocytes, SYBR Green DNA, 72 h; series mostly up to 28.7 µM
In short: as §1

CP185 = test: as above; details: P. falciparum in erythrocytes, SYBR Green DNA, 72 h; series mostly up to 28.7 µM
In short: as §1

CP217 = test: as above; details: P. falciparum in erythrocytes, SYBR Green DNA, 72 h; series mostly up to 28.7 µM
In short: as §1

ECU = test: as above; details: P. falciparum in erythrocytes, SYBR Green DNA, 72 h; series mostly up to 28.7 µM
In short: as §1

N140 = test: as above; details: P. falciparum in erythrocytes, SYBR Green DNA, 72 h; series mostly up to 28.7 µM
In short: as §1

ATP-dependent 6-phosphofructokinase (Trypanosoma brucei brucei), sequence (O15648 whole entry, looked up): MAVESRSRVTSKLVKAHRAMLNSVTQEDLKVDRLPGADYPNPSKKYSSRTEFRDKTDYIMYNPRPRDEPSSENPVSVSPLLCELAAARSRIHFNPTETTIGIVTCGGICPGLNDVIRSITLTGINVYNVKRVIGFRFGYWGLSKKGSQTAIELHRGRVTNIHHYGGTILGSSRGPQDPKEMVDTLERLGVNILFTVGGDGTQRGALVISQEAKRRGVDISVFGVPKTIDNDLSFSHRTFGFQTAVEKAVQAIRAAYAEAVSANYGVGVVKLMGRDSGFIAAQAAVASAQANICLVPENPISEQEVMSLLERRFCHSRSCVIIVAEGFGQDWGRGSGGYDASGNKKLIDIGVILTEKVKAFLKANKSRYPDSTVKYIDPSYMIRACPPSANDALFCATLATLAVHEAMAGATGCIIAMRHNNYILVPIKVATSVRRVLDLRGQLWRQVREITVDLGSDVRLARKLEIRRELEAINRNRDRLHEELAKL

CNC1=CN(O)C(c2ccccc2)=c2cc(Cl)ccc2=N1
active: Potency ([2]; parasite line A) 3.55 µM | Potency ([2]; parasite line B) 2.24 µM and 11.2 µM | Potency (ATS189) 4.47 µM | Potency (CP191) 0.1 µM | Potency (CP192) 4.26 µM | Potency (CP211) 4.26 µM | Potency (CP252) 8.91 µM | Potency (CP265) 6.31 µM | Potency (CP286) 4.47 µM | Potency (FAB9) 2.51 µM
inactive: Potency [1] | Potency (CP238) | Potency (CP262) | Potency (Dd2) | Potency (HB3)
11.2 µM (active) and inactive: Potency (AS120)

CC1OC(OC2C(O)CC(OC3C(O)CC(OC4CCC5(C)C(CCC6C5CCC5(C)C(C7=CC(=O)OC7)CCC65O)C4)OC3C)OC2C)CC(O)C1O (configuration not stated)
inactive: Potency [1] | activity, negative = inhibition ([2]; parasite line A) 1.31% | activity, negative = inhibition ([2]; parasite line B) 5.82% | Potency (AA1029) | Potency (AS120) | Potency (ATS189) | Potency (CP185) | Potency (CP191) | Potency (CP192) | Potency (CP211) | Potency (CP217) | Potency (CP238) | Potency (CP252) | Potency (CP262) | Potency (CP265) | Potency (CP286) | Potency (ECU) | Potency (FAB9) | Potency (N140)

CCN(CC)C(=O)[C@@]1(c2ccccc2)C[C@@H]1CN
inactive: Potency [1] | activity, negative = inhibition ([2]; parasite line A) 3.47% | activity, negative = inhibition ([2]; parasite line B) 2.1% | Potency (AA1029) | Potency (AS120) | Potency (ATS189) | Potency (CP185) | Potency (CP191) | Potency (CP192) | Potency (CP211) | Potency (CP217) | Potency (CP238) | Potency (CP252) | Potency (CP262) | Potency (CP265) | Potency (CP286) | Potency (Dd2) | Potency (ECU) | Potency (FAB9) | Potency (HB3) | Potency (N140)

Cc1cc2nc3c(=O)[nH]c(=O)nc-3n(CC(O)C(O)C(O)COP(=O)(O)O)c2cc1C (configuration not stated)
inactive: Potency [1] | activity, negative = inhibition ([2]; parasite line A) -0.201% | activity, negative = inhibition ([2]; parasite line B) 1.68% | Potency (AA1029) | Potency (AS120) | Potency (ATS189) | Potency (CP185) | Potency (CP192) | Potency (CP211) | Potency (CP217) | Potency (CP238) | Potency (CP252) | Potency (CP262) | Potency (CP265) | Potency (CP286) | Potency (Dd2) | Potency (ECU) | Potency (FAB9) | Potency (HB3) | Potency (N140)

CCC(=O)O[C@]1(C(=O)CCl)[C@@H](C)CC2C3C[C@H](F)C4=CC(=O)C=CC4(C)[C@@]3(F)C(O)CC21C (some centres not stated)
active: Potency ([2]; parasite line A) 12.6 µM | Potency ([2]; parasite line B) 11.2 µM | Potency (AA1029) 8.91 µM | Potency (AS120) 7.94 µM | Potency (ATS189) 10 µM | Potency (CP185) 11.2 µM | Potency (CP191) 7.94 µM | Potency (CP211) 9.53 µM | Potency (CP217) 7.94 µM | Potency (CP238) 8.91 µM | Potency (CP252) 8.91 µM | Potency (CP262) 9.53 µM | Potency (CP265) 8.91 µM | Potency (CP286) 10 µM | Potency (Dd2) 7.94 µM | Potency (ECU) 3.55 µM | Potency (HB3) 12.6 µM | Potency (N140) 6.31 µM
inactive: Potency [1] | Potency (FAB9)

CC1(C)O[C@@H]2C[C@H]3[C@@H]4CCC5=CC(=O)C=C[C@]5(C)[C@H]4C(O)C[C@]3(C)[C@]2(C(=O)CO)O1 (some centres not stated)
active: Potency (N140) 11.2 µM
inactive: Potency [1] | activity, negative = inhibition ([2]; parasite line A) -12.4% | activity, negative = inhibition ([2]; parasite line B) -28% | Potency (ATS189) | Potency (CP185) | Potency (CP191) | Potency (CP192) | Potency (CP211) | Potency (CP217) | Potency (CP238) | Potency (CP252) | Potency (CP262) | Potency (CP265) | Potency (CP286) | Potency (FAB9) | Potency (HB3)

CC1CN(c2c(F)c(N)c3c(=O)c(C(=O)O)cn(C4CC4)c3c2F)CC(C)N1 (configuration not stated)
inactive: Potency [1] | activity, negative = inhibition ([2]; parasite line A) -2.02% | activity, negative = inhibition ([2]; parasite line B) 11% | Potency (AA1029) | Potency (AS120) | Potency (ATS189) | Potency (CP185) | Potency (CP191) | Potency (CP192) | Potency (CP211) | Potency (CP217) | Potency (CP238) | Potency (CP252) | Potency (CP262) | Potency (CP265) | Potency (CP286) | Potency (Dd2) | Potency (ECU) | Potency (FAB9) | Potency (HB3) | Potency (N140)

CCOC(=O)C(CCc1ccccc1)NC(C)C(=O)N1Cc2cc(OC)c(OC)cc2CC1C(=O)O (configuration not stated)
active: Potency (AS120) 5.01 µM | Potency (ECU) 5.01 µM | Potency (N140) 3.55 µM
inactive: Potency [1] | activity, negative = inhibition ([2]; parasite line A) -6.17% | activity, negative = inhibition ([2]; parasite line B) -28.7% | Potency (ATS189) | Potency (CP185) | Potency (CP191) | Potency (CP192) | Potency (CP211) | Potency (CP238) | Potency (CP252) | Potency (CP262) | Potency (CP265) | Potency (CP286) | Potency (Dd2) | Potency (FAB9)

C#C[C@]1(O)CC[C@H]2[C@H]3[C@H](CC[C@@]21C)C1=C(CC(=O)CC1)C[C@@H]3C
inactive: Potency [1] | activity, negative = inhibition ([2]; parasite line A) -14.8% | activity, negative = inhibition ([2]; parasite line B) -21.9% | Potency (AA1029) | Potency (AS120) | Potency (ATS189) | Potency (CP185) | Potency (CP191) | Potency (CP192) | Potency (CP211) | Potency (CP217) | Potency (CP238) | Potency (CP252) | Potency (CP262) | Potency (CP265) | Potency (CP286) | Potency (Dd2) | Potency (ECU) | Potency (FAB9) | Potency (HB3) | Potency (N140)

C/C=C1/NN(CCCN2CCN(c3cccc(Cl)c3)CC2)C(=O)N1CCOc1ccccc1
inactive: Potency [1] | activity, negative = inhibition ([2]; parasite line A) -8.67% | activity, negative = inhibition ([2]; parasite line B) 7.5% | Potency (AA1029) | Potency (AS120) | Potency (ATS189) | Potency (CP185) | Potency (CP192) | Potency (CP211) | Potency (CP217) | Potency (CP238) | Potency (CP252) | Potency (CP262) | Potency (CP265) | Potency (CP286) | Potency (ECU) | Potency (FAB9) | Potency (HB3) | Potency (N140)
